{"source": "PubChem BioAssay AID463173", "about": "(ICCB-Longwood Screening Facility, Harvard Medical School, 2010)", "note": "About 4,300 (8.3%) of roughly 52,000 compounds were called active. This is one part of a sample in which actives are shown more often than they occur. Unmarked numbers belong to inactive results. Cut-off read from the data, not from the text of the source: active = survival mostly below about 52% (no sharp cut-off); inactive = mostly above about 56%.", "data": [{"test_system": "DeltatarO mutant", "assay": "growth inhibition of S. aureus wild type versus tarO mutant, primary screen, teichoic acid synthesis inhibitors, RN4220, OD600 (AID 463173)", "settings": "OD600, 18 h, active compounds read low, screened at 18.75 µg/mL (by protocol)", "values": [{"smiles": "CCS(=O)(=O)c1ncc(Cl)c(C(=O)N(Cc2ccccc2)Cc2ccco2)n1", "survival": "52%"}, {"smiles": "Cn1c(C(=O)N2CCc3ccccc32)cc2sccc21", "survival": "91%"}, {"smiles": "CCOC(=O)c1ccc(NC(=O)c2c(NCc3sccc3C)sc3c2CCCCC3)cc1", "survival": "78%"}, {"smiles": "COc1ccccc1-c1cc2nc(C)c(CCC(=O)Nc3ccc(Br)c(C)c3)c(C)n2n1", "survival": "67%"}, {"smiles": "CC(=O)Nc1ccc(N(C(=O)Cn2nnc3ccccc32)C(C(=O)NCc2ccccc2)c2ccc(C)cc2)cc1", "note": "(configuration not stated)", "survival": "38% (active)"}, {"smiles": "CCOc1ccc2oc(=O)cc(CN3CCN(c4ccc(Cl)cc4)CC3)c2c1", "survival": "97%"}, {"smiles": "COc1ccc2c(c1)cc1c(=O)n(CC(=O)NCCCOC(C)C)nc(C)n12", "survival": "80%"}, {"smiles": "O=S1(=O)N=C(Nc2cccc(C(F)(F)F)c2)c2ccccc21", "survival": "53%"}, {"smiles": "Cc1nnc(NC(=O)CSc2nccn2Cc2ccc(F)cc2)s1", "survival": "0% (active)"}, {"smiles": "COc1ccc(CCNC(=O)C2COc3ccccc3O2)cc1", "note": "(configuration not stated)", "survival": "89%"}, {"smiles": "CCCCNc1ccc(-c2nc(-c3ccco3)no2)cc1[N+](=O)[O-]", "survival": "57%"}, {"smiles": "CCOc1ccc2nc(N3CCCC(C(=O)NCCc4ccc(C)cc4)C3)sc2c1", "note": "(configuration not stated)", "survival": "64%"}, {"smiles": "Cc1c(C)n(Cc2ccc(F)cc2)c2ccc(C(=O)N3CCN(c4ccc(Cl)cc4)CC3)cc12", "survival": "83%"}, {"smiles": "c1ccc(C2SCCN2c2ccccc2)cc1", "note": "(configuration not stated)", "survival": "97%"}, {"smiles": "O=c1oc2ccccc2cc1-c1cn2cc(Cc3ccc(F)cc3)sc2n1", "survival": "128%"}, {"smiles": "Clc1ccc(CCNc2ncnc3c2c(-c2ccccc2)cn3-c2ccccc2)cc1", "survival": "94%"}, {"smiles": "CNC(=O)c1cc(-c2ccc(OC)cc2)nc2ccccc12", "survival": "77%"}, {"smiles": "Cc1cccn2c(=O)c(/C=C(\\C#N)c3nc4ccccc4[nH]3)c(Oc3ccc(C(C)(C)C)cc3)nc12", "survival": "93%"}, {"smiles": "Nc1c(C(=O)Nc2ccccc2Cl)c2ccccn2c1C(=O)c1ccc(Cl)cc1", "survival": "80%"}, {"smiles": "CCCCCOc1ccc(/C=C/C(=O)Nc2sc3c(c2C(=O)OCC)CCC3)cc1OC", "survival": "66%"}, {"smiles": "CCOC(=O)c1c(NC(C)=O)sc2c(NC(C)=O)cccc12", "survival": "69%"}, {"smiles": "O=C(Cn1cc(C(=O)c2ccco2)c2ccccc21)Nc1ccccc1C(F)(F)F", "survival": "74%"}, {"smiles": "CCOc1ccc(NS(=O)(=O)c2ccc3[nH]cc(C(=O)NCCOC)c(=O)c3c2)cc1", "survival": "72%"}, {"smiles": "CCCCc1ccc(Nc2ncnc3c2cnn3-c2ccc(C)cc2)cc1", "survival": "17% (active)"}, {"smiles": "CCCn1c(-c2cccc(Br)c2)nc2ccccc21", "survival": "-4% (active)"}, {"smiles": "Cc1cc(Oc2nc3ccccn3c(=O)c2/C=C(\\C#N)c2nc3ccccc3s2)ccc1Cl", "survival": "63%"}, {"smiles": "O=C(NCc1cccn1Cc1ccccc1)Nc1cccc(C(F)(F)F)c1", "survival": "54%"}, {"smiles": "Cc1ccc(-n2c(C)nc3c(cnn3-c3ccccc3C)c2=O)cc1F", "survival": "120%"}, {"smiles": "O=C(Cn1c(=O)n(Cc2ccc3c(c2)OCO3)c(=O)c2ccc(C(=O)NC3CCCCC3)cc21)Nc1ccccc1F", "survival": "76%"}, {"smiles": "CC(=O)Nc1ccc(S(=O)(=O)NCc2ccc(C(=O)NCc3ccc(Cl)cc3)cc2)cc1", "survival": "68%"}, {"smiles": "Cc1ccc(-n2c(=O)c3ccc(C(=O)NCc4ccco4)cc3n(Cc3ccccc3Cl)c2=O)cc1", "survival": "99%"}, {"smiles": "CC1=C(C(=O)OC2CCCC2)C(c2ccccc2Cl)CC(=O)N1", "note": "(configuration not stated)", "survival": "70%"}, {"smiles": "Cc1ccc(C2Nc3ccccc3-n3c(-c4ccccc4)c4c(=O)n(C)c(=O)n(C)c4c32)o1", "note": "(configuration not stated)", "survival": "59%"}, {"smiles": "Cc1ccc(C)c(CN2C(=O)c3ccccc3Sc3ccc(C(=O)NCc4ccc5c(c4)OCO5)cc32)c1", "survival": "89%"}, {"smiles": "COc1ccc(Nc2cc(C(=O)NCc3cccs3)c3ccccc3n2)cc1", "survival": "131%"}, {"smiles": "Cc1ccccc1C(=O)Nc1nnc(S(=O)(=O)N(C)Cc2ccc(Cl)cc2)s1", "survival": "102%"}, {"smiles": "CCCn1c(=S)[nH]c2c1c(=O)[nH]c(=O)n2C", "survival": "66%"}, {"smiles": "COc1ccc(Nc2ncnc3onc(C)c23)cc1Cl", "survival": "87%"}, {"smiles": "CCOc1ccc(NC(=O)CC2C(=O)N(c3ccc(OC)cc3)C(=O)N2C2CCCCC2)cc1", "note": "(configuration not stated)", "survival": "110%"}, {"smiles": "COc1cccc(NC(=O)CSc2cc(C)c3ccccc3n2)c1", "survival": "72%"}, {"smiles": "COc1ccc2cc(CNc3ccc(OC)c(OC)c3)c(=O)n(CC(=O)Nc3ccc(C)cc3)c2c1", "survival": "74%"}, {"smiles": "Cc1ccc(NC(=O)CCC(=O)N2Cc3ccccc3Oc3ncccc32)cc1", "survival": "49%"}, {"smiles": "COc1ccc(C2C=C(c3ccccc3)Nc3nc(NC(=O)/C=C/c4ccccc4OC)nn32)cc1", "note": "(configuration not stated)", "survival": "52% (active)"}, {"smiles": "CCOc1ccc(NC(=O)CC2C(=O)N(c3ccc(C)cc3)C(=O)N2C2CCCCC2)cc1", "note": "(configuration not stated)", "survival": "64%"}, {"smiles": "CCN(c1ccccc1)S(=O)(=O)c1nnc(NC(=O)COc2cccc(C)c2)s1", "survival": "107%"}, {"smiles": "CCc1ccc(NC(=O)C2CCN(S(=O)(=O)c3cccc(-c4noc(C)n4)c3)CC2)cc1", "survival": "77%"}, {"smiles": "COc1ccc(C(=O)Nc2nnc(S(=O)(=O)N3CCC(C)CC3)s2)cc1OC", "survival": "79%"}, {"smiles": "Nc1cnc2cccc3c2c1-c1ccccc1C3=O", "survival": "86%"}, {"smiles": "CCOC(=O)c1ccc(Nc2nc3ccccc3n3c(C)nnc23)cc1", "survival": "67%"}, {"smiles": "COc1ccc(CCNC(=O)CSc2ncc3c(n2)-c2cc(Cl)ccc2N(Cc2ccccc2)S3(=O)=O)cc1OC", "survival": "87%"}, {"smiles": "CCC(C(=O)NCCC(C)C)N(C(=O)Cn1nnc(-c2ccc(C)cc2)n1)c1cccc(O)c1", "note": "(configuration not stated)", "survival": "37% (active)"}, {"smiles": "COc1ccc(S(=O)(=O)n2nc(C)c(S(=O)(=O)N3CCCCCC3)c2C)cc1OC", "survival": "6% (active)"}, {"smiles": "COc1cccc(NC(=O)Cn2cc(S(=O)(=O)Cc3ccccc3F)c3ccccc32)c1", "survival": "78%"}, {"smiles": "CCOc1ccc(C(=O)CSc2nc3cc(C(=O)NC4CCCC4)ccc3c(=O)n2CC2CCCO2)cc1", "note": "(configuration not stated)", "survival": "8% (active)"}, {"smiles": "CCOc1cccc(NC(=O)C2CC(=O)N(CC)C(=Nc3ccc(F)cc3)S2)c1", "note": "(configuration not stated)", "survival": "17% (active)"}, {"smiles": "O=C(Oc1ccccc1Cl)c1cc(-c2ccc3c(c2)OCCO3)on1", "survival": "-2% (active)"}, {"smiles": "Cc1ccc(CN(C(=O)c2ccc(OCC(C)C)cc2)c2ccccn2)o1", "survival": "104%"}, {"smiles": "Cc1ccc2ncc(S(=O)(=O)c3ccccc3)c(N3CCCCC3C)c2c1", "note": "(configuration not stated)", "survival": "7% (active)"}, {"smiles": "Cc1cccnc1Nc1nc(-c2cccnc2)cs1", "survival": "48%"}, {"smiles": "Cc1ccc(-n2nnnc2CNC(=O)C(C)(C)C)cc1C", "survival": "46% (active)"}, {"smiles": "CCN(CC)C(=O)C1CCN(Cc2ccccc2F)CC1", "survival": "99%"}, {"smiles": "CCOc1ccc(Nc2ncnc3onc(-c4ccc(Cl)cc4)c23)cc1", "survival": "38% (active)"}, {"smiles": "CCc1ccc(-n2nc(CO)c(C(=O)NCCOC)n2)cc1", "survival": "56%"}, {"smiles": "Cc1ccc(NC(=O)Nc2ccc3nc(N4CCN(C)CC4)cc(C)c3c2)cc1F", "survival": "96%"}, {"smiles": "COc1cccc(NC(=O)c2oc3ccccc3c2NC(=O)COc2ccccc2C)c1", "survival": "122%"}, {"smiles": "Cc1ccc2occ(CC(=O)Nc3ccc(S(=O)(=O)N4CCC(C)CC4)cc3)c2c1", "survival": "55% (active)"}, {"smiles": "COc1ccc(Cn2c(CCC(=O)Nc3ccc(Br)c(C)c3)nc3cccnc32)cc1", "survival": "71%"}, {"smiles": "CCOC(=O)c1ccccc1NC(=O)CCc1nc(-c2ccc(C)cc2)no1", "survival": "58%"}, {"smiles": "O=C(COCc1cc(-c2ccc3c(c2)OCO3)on1)NCc1ccc(F)cc1", "survival": "85%"}, {"smiles": "CCc1ccc(S(=O)(=O)c2nnn3c2nc(N2CCOCC2)c2sccc23)cc1", "survival": "83%"}, {"smiles": "CSc1ccc(CCNC(=O)c2cc3cc4cc(C)ccc4nc3s2)cc1", "survival": "144%"}, {"smiles": "COc1ccc(Nc2nnc(-c3ccc(C)c(S(N)(=O)=O)c3)c3ccccc23)cc1", "survival": "70%"}, {"smiles": "Cc1cccc(-c2nc(C)c(CCNC(=O)C(=O)Nc3ccc(C)c(C)c3)s2)c1", "survival": "88%"}, {"smiles": "COc1ccc(C)c2sc(N(Cc3cccnc3)C(C)=O)nc12", "survival": "80%"}, {"smiles": "CC1CC(C)CN(C(=O)c2ccc(Cl)cc2)C1", "note": "(configuration not stated)", "survival": "96%"}, {"smiles": "CC(C)c1nn2c(=O)cc(COC(=O)c3ccccc3NC(=O)C3CCCCC3)nc2s1", "survival": "90%"}, {"smiles": "CC(C)Oc1ccc(CNC(=O)CCn2c(=O)c3cccn3c3ccc(F)cc32)cc1", "survival": "48%"}, {"smiles": "COc1cccc(CSc2nc(-c3ccccc3OC)nc3c2Cc2c(CO)cnc(C)c2O3)c1", "survival": "57%"}, {"smiles": "Cc1ccc(NC(=O)CN2C(=O)c3ccccc3Sc3ccc(C(=O)N4CCOCC4)cc32)c(Cl)c1", "survival": "-5% (active)"}, {"smiles": "Cc1ccc(CCNC(=O)c2cc3cc4cc(C)ccc4nc3s2)cc1", "survival": "46% (active)"}, {"smiles": "CCOC(=O)N1N=C(C)CC1(O)c1ccccc1", "note": "(configuration not stated)", "survival": "90%"}, {"smiles": "COc1cc(OC)c(C2Nc3ccccc3-c3nnc(SCc4ccccc4)nc3O2)cc1OC", "note": "(configuration not stated)", "survival": "54%"}, {"smiles": "O=C(CSc1nnc(-c2cccc(Cl)c2)o1)N1CCc2ccccc21", "survival": "85%"}, {"smiles": "O=C(Cc1ccccc1)NC1CC(=O)N(c2ccccc2)C1", "note": "(configuration not stated)", "survival": "87%"}, {"smiles": "CCc1ccc(-c2cc(C)no2)cc1S(=O)(=O)Nc1ccc(Cl)cc1", "survival": "68%"}, {"smiles": "Cc1nnc2c(Nc3cccc(O)c3)nc3ccccc3n12", "survival": "68%"}, {"smiles": "Cc1cccc(NC(=O)CCNS(=O)(=O)c2ccc3c(c2)CCCC(=O)N3)c1C", "survival": "96%"}, {"smiles": "Cc1oc2c(c1C(=O)Nc1ccc(OC(F)(F)F)cc1)C1=NCCN1C=N2", "survival": "80%"}, {"smiles": "O=c1ccc2cc(S(=O)(=O)Nc3ccc(F)c(Cl)c3)ccc2[nH]1", "survival": "89%"}, {"smiles": "Cc1ccc(C(C)C)c(OCCn2cc(C(=O)c3ccco3)c3ccccc32)c1", "survival": "35% (active)"}, {"smiles": "COc1ccc(CNC(=O)c2ccc3c(c2)CCN3S(=O)(=O)c2ccc(C)cc2)cc1", "survival": "55%"}, {"smiles": "Cc1ccccc1-c1noc(-c2ccc(NC3CCCC3)c([N+](=O)[O-])c2)n1", "survival": "66%"}]}]}
